The supplement of paper PMC11732987, “Enantioselective OTUD7B fragment discovery through chemoproteomics screening and high-throughput optimisation” (Communications Chemistry, 2025)

How the values were obtained:
Assay in all cases: log2 ratio of Biotin-Ahx-Ub-VS probe labelling (fragment/DMSO); higher = less target engagement (more negative = stronger competition), active = hit call of the paper (q ≤ 0.05, log2 ratio ≤ -1)
Conditions in all cases: compound concentration: 200 uM; treatment time: 3 h
USP19 = molecular target: T1, USP19 (UniProt O94966)
T1 sequence (whole entry): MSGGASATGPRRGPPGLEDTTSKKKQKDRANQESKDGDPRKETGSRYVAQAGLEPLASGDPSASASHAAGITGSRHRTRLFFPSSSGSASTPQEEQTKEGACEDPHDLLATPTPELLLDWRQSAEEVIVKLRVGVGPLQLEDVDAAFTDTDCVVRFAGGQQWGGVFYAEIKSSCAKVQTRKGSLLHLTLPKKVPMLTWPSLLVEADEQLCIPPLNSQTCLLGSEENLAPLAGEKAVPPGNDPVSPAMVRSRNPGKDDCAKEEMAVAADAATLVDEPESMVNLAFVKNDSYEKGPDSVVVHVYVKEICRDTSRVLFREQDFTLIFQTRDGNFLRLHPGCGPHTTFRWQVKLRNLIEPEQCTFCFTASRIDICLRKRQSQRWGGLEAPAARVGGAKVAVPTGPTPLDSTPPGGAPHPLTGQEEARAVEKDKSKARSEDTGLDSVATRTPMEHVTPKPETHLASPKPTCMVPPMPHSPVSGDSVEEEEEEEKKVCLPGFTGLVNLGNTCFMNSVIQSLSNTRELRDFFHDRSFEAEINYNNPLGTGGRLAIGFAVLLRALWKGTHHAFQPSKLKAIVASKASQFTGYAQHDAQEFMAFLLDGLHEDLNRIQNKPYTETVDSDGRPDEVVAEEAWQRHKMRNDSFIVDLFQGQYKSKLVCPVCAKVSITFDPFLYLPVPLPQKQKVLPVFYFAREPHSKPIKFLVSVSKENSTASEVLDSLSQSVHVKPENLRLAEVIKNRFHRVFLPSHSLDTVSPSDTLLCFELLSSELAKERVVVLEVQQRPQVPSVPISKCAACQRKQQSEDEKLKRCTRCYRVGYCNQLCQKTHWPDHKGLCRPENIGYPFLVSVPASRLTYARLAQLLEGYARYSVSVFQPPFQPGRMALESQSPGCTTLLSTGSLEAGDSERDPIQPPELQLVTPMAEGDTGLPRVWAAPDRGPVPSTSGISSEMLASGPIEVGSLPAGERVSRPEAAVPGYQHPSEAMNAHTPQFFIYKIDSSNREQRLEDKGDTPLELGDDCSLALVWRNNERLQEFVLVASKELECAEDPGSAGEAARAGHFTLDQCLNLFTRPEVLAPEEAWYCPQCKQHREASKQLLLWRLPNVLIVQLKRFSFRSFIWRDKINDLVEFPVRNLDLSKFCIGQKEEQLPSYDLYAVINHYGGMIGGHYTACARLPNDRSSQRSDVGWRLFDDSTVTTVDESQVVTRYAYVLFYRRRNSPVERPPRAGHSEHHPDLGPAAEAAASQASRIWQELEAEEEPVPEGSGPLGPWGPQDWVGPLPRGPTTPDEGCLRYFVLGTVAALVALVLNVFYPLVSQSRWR
Method in brief: (§1)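 Labelled DUBs from HEK293T lysate were NeutrAvidin-enriched, digested with LysC and trypsin, and run by diaPASEF LC-MS/MS. Before that, each 495 µg sample in Tris/CHAPS/IGEPAL buffer with protease inhibitors was treated in triplicate with fragment at 200 µM or vehicle for 3 h, then with Biotin-Ahx-Ub-VS at 0.5 µM final for 1 h. Values are average log2 ratios of fragment over vehicle by unpaired t-test, based on global-median-normalised Spectronaut label-free quantities from proteins with ≥2 unique peptides.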

USP22 = molecular target: T2, USP22 (UniProt Q9UPT9)
T2 sequence (whole entry): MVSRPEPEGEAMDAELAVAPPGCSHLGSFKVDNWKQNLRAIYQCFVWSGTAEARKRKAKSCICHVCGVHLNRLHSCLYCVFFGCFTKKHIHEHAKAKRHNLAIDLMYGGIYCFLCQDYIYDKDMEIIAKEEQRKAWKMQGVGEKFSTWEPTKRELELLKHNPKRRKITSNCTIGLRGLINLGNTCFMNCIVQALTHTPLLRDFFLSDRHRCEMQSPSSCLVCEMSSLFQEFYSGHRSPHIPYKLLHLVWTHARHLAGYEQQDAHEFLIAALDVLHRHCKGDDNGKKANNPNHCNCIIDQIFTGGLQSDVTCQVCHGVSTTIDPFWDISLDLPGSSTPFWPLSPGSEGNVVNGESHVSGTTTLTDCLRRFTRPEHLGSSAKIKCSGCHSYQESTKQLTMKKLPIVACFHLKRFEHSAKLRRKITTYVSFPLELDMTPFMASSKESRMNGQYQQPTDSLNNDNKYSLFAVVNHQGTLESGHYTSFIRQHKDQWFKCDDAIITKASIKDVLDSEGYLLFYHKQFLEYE
Method in brief: as §1

USP24 = USP24 (UniProt Q9UPU5)
Method in brief: as §1

USP25 = molecular target: T3, USP25 (UniProt Q9UHP3)
T3 sequence (whole entry): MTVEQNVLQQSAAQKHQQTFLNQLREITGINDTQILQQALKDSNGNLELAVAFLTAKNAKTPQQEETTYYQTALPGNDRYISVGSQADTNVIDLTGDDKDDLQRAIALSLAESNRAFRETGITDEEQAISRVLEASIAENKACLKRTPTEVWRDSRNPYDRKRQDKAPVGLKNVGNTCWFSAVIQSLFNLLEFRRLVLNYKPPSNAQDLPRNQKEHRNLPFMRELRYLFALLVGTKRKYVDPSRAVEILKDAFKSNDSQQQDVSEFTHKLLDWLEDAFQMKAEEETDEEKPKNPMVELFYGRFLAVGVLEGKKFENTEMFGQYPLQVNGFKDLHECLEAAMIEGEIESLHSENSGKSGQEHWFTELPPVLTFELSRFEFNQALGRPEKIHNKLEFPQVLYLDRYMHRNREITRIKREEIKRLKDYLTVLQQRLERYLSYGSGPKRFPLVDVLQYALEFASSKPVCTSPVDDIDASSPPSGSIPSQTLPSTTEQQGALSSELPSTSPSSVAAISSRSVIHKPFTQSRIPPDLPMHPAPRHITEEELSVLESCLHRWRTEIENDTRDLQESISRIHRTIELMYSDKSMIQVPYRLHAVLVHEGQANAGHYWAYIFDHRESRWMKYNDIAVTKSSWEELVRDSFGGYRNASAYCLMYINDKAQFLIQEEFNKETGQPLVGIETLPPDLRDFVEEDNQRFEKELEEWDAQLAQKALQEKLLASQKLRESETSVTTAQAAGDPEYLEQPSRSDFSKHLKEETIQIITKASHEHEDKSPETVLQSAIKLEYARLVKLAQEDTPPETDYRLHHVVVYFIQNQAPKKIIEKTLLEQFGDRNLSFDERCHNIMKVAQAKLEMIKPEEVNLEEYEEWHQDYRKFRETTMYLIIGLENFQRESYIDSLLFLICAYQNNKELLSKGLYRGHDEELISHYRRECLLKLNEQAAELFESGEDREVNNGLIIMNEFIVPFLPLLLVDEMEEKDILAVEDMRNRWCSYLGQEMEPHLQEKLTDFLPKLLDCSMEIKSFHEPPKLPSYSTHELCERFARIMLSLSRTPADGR
Method in brief: as §1

USP28 = molecular target: T4, USP28 (UniProt Q96RU2)
T4 sequence (whole entry): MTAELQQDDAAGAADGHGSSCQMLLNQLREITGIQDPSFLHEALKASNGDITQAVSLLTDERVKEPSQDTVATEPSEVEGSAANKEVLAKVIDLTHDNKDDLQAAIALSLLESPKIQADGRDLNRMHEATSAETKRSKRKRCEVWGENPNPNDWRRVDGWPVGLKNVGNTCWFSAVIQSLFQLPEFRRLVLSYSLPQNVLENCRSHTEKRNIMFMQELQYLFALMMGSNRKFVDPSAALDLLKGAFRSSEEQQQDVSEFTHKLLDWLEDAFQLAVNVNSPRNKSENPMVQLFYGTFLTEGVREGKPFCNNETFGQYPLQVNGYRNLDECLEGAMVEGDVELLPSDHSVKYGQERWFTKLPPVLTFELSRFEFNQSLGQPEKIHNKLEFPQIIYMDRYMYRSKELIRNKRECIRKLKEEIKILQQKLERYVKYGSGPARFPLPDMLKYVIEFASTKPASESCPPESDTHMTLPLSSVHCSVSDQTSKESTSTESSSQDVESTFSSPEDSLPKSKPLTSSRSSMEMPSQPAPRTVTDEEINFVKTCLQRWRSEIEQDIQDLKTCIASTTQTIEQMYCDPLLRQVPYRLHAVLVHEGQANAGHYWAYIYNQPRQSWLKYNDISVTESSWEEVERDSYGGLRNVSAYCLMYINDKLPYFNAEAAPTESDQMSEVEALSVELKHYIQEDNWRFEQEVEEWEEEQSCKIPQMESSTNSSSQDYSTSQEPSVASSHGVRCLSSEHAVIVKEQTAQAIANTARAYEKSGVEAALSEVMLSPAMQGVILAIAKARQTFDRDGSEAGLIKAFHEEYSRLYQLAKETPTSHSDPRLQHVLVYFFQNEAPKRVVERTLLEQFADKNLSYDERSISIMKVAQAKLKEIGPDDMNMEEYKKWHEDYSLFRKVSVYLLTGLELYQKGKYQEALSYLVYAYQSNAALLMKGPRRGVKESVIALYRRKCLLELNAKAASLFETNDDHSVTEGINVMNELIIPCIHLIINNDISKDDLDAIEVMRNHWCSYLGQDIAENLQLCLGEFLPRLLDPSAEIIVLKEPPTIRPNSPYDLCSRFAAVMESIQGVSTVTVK
Method in brief: as §1

Measured: log2 ratio of Biotin-Ahx-Ub-VS probe labelling

Sequence of USP24 (Q9UPU5 whole entry): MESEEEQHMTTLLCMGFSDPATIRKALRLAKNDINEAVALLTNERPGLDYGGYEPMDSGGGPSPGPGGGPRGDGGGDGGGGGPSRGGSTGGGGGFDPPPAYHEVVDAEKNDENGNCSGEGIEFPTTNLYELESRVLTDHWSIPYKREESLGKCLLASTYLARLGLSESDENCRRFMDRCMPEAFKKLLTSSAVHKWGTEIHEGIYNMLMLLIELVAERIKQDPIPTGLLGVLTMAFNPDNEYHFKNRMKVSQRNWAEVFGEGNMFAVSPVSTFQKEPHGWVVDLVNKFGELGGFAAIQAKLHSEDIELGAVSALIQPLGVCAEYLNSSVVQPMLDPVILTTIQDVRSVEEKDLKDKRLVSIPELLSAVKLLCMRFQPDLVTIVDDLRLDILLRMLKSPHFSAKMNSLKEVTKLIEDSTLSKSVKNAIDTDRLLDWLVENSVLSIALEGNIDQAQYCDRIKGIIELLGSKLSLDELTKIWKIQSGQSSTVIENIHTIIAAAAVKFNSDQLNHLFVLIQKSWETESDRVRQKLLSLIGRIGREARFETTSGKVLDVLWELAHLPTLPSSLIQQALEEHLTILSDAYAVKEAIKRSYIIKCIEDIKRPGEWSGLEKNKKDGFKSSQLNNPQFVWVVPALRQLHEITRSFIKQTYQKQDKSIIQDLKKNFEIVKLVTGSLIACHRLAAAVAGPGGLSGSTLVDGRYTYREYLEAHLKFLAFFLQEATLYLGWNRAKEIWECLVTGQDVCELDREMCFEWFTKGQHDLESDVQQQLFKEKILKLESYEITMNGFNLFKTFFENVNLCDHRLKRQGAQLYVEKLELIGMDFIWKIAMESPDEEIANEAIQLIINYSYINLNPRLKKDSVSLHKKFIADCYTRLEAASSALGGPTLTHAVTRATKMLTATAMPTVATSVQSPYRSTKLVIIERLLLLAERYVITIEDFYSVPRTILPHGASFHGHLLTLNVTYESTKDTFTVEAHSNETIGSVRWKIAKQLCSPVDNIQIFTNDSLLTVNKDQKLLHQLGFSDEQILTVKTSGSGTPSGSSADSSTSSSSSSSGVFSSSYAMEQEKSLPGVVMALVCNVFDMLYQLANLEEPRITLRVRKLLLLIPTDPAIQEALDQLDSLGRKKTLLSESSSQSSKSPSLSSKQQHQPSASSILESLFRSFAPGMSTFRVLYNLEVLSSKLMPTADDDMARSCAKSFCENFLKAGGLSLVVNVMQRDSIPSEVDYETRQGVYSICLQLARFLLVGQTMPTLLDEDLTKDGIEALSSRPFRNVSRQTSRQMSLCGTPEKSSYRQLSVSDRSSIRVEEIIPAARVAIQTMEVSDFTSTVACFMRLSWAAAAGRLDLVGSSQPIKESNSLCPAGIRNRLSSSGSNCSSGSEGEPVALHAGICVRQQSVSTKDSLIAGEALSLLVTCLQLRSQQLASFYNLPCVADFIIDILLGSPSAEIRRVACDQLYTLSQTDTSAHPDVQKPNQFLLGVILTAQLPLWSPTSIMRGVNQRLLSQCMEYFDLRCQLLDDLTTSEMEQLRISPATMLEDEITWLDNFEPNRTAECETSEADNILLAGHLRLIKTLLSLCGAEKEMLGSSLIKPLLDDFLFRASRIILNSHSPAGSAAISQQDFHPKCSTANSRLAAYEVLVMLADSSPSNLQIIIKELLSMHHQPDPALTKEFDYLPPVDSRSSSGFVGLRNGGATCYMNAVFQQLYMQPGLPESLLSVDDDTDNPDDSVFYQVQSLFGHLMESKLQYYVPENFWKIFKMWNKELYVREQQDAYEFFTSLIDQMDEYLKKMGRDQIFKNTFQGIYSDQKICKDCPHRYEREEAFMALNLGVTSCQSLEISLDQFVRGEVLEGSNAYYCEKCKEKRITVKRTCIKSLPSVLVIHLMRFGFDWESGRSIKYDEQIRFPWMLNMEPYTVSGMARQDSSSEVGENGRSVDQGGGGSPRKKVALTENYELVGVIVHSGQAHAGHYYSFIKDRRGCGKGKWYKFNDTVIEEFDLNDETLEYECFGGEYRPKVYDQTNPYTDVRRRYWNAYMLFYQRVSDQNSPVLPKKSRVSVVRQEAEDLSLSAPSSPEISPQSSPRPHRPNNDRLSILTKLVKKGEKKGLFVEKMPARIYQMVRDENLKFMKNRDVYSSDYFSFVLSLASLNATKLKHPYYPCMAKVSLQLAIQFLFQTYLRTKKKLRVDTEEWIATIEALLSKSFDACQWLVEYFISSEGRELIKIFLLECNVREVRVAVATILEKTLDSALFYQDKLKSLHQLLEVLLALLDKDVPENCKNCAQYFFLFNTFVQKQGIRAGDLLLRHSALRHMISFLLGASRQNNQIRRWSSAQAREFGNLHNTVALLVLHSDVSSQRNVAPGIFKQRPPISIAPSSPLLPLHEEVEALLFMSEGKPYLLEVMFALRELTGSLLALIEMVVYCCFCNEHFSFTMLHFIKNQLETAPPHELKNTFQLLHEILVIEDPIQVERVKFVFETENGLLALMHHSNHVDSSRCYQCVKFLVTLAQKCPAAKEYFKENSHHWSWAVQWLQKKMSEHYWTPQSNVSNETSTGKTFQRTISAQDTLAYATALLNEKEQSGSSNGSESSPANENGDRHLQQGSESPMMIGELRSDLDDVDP

O=C(CN1CCN(C(=O)CCl)CC1)Nc1cccc(F)c1
inactive: USP19 -0.265 | USP22 0.00778 | USP24 -0.335 | USP25 -0.473 | USP28 -0.428
